Measurements: PubChem BioAssay
A number with no mark means an inactive call. Activity calls are given as the source filed them. The rule behind the calls is not given here.

Molecular target: L-lactate dehydrogenase (Plasmodium falciparum (isolate CDC / Honduras)) (UniProt Q27743)
Sequence (Q27743 whole entry, looked up): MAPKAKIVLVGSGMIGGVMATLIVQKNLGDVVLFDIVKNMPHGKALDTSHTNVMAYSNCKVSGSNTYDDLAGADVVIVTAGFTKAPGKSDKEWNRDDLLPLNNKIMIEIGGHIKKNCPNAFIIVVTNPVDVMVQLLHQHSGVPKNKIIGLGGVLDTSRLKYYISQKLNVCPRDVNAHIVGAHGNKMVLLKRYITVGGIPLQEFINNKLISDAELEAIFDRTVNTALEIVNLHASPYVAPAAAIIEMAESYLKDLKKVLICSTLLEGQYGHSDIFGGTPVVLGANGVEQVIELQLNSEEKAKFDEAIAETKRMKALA
Assay: PfLDH activity inhibition – cell lysate, 3D7 strain, counter-screen for P. falciparum growth inhibition project (AID 2304);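 note: 0% = vehicle and 100% = reference inhibitor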
Settings: P. falciparum 3D7 crude extract, LDH APAD/NBT absorbance; at 2 µM; stronger effect = higher value
`COc1ccc2nccc(N3CCC(CCNCc4ccc5c(n4)NC(=O)CS5)CC3)c2n1` showed an inhibition of -1%. For `Nc1ncc(-c2ccsc2)c2ccc(-c3cnc[nH]3)cc12`, the inhibition was -7%. Work on `NOCCCCOc1ccccc1` yielded an inhibition of -4%. `Fc1ccc(-c2cncc(Nc3ccncc3)n2)cc1` showed an inhibition of -1%. Compound `COc1ccc2nccc([C@@H](O)CN3CCC(NCc4ccc5sc(=O)[nH]c5c4)CC3)c2c1` has an inhibition of -3%. `CCc1ccc(CN2CCC(CNC(=O)c3cc(-c4cccc(F)c4)cs3)C2)cc1` (stereo not drawn) showed an inhibition of 2%. In the case of `CCOc1ccccc1CNc1nccc(NCCc2cn(C)c3ccccc23)n1`, the inhibition is reported as -4%. `CCCCCCCCCCN1C(=O)C2C(CCCCNC(C)=O)NC3(C(=O)N(Cc4ccc(C(C)(C)C)cc4)c4ccccc43)C2C1=O` (stereo not drawn) showed an inhibition of -3%. Compound `CC(CN)OCn1cnc2c(N)ncnc21` (stereo not drawn) has an inhibition of 4%. With `O=C(NCCc1ccc(Cl)c(Cl)c1)[C@@H]1CCCN1C(=O)c1ccc(O)c(-c2cccc(C(F)(F)F)c2)c1` the inhibition was -7%. `COc1cc(C(F)(F)F)cc2[nH]c(CNCCCNc3nc4ccccc4[nH]3)cc12` showed an inhibition of 2%. Work on `CC(C)CSc1cc(C(=O)Nc2cc(Cl)ccc2O)ccn1` yielded an inhibition of -2%. `O=C(NC1CCN(c2ccnc3cc(Cl)ccc23)C1)c1cccc(F)c1` (stereo not drawn) showed an inhibition of 1%.

Tested on: not listed separately
Assay: inhibition of 3D7 malaria parasite growth – strain 3D7 (AID 2306);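 note: 0% = DMSO wells and 100% = chloroquine plus artemisinin control wells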
Settings: P. falciparum 3D7 erythrocytic growth, LDH absorbance, 72 h; at 2 µM; stronger effect = higher value
For `CC(Nc1nncc(-c2cccc(F)c2)n1)c1ccc(F)cc1` (stereo not drawn), the growth inhibition was 95% (active). For `FC(F)(F)c1ccc2nc(-c3cccc(-c4ccc(CNCCc5ccncc5)cc4)c3)[nH]c2c1`, the growth inhibition was 99% (active). For `CN1CCC(Oc2ccc(CN3CC[C@H](NC(=O)c4ccc(F)c(F)c4)C3)c3ccccc23)C1` (stereo partly drawn), the growth inhibition was 91% (active). In the case of `CCC1(C)CC(CCNCc2ccccc2O)(c2ccccc2OC)CCO1` (stereo not drawn), the growth inhibition is reported as 94% (active). For `COc1ccc(N2CCN(CCCCNC(=O)c3ccc(NC(=O)c4cc(C(F)(F)F)cc(C(F)(F)F)c4)cc3)CC2)cc1OC`, the growth inhibition was 101% (active). With `COc1ccc2nccc([C@@H](O)CN3CCC(NCc4cc5oc(=O)[nH]c5cc4F)CC3)c2c1` the growth inhibition was 99% (active). For `CC(C)CCN=C(N)Nc1ccc(OCCCOc2ccc(NC(N)=NCCC(C)C)cc2)cc1`, the growth inhibition was 100% (active). In the case of `COC(=O)c1ccc(NC(=O)Nc2cccc(CCNCc3ccccc3)c2)cc1`, the growth inhibition is reported as 96% (active). For `N#Cc1cccc(NC(=O)Nc2cccc(-c3ccc(-c4nc5ccc(C(F)(F)F)cc5[nH]4)cc3)c2)c1`, the growth inhibition was 102% (active). With `CC1CCC(C(C)C)C(OC(=O)CSc2nnc3c(n2)[nH]c2ccccc23)C1` (stereo not drawn) the growth inhibition was 88% (active). For `COC(=O)c1cc(C(=O)CN(Cc2ccccc2)C(C)C)ccc1O`, the growth inhibition was 97% (active). In the case of `O=C(NCc1ccc(C(=O)NC2CCCCCC2)cc1)c1ccc(O)c(-c2ccc(Cl)c(Cl)c2)c1`, the growth inhibition is reported as 83% (active). For `COc1ccc(NC(=O)c2ccc3[nH]c(-c4ccc(Cl)cc4)cc3c2)cc1OCCN(C)C`, the growth inhibition was 100% (active). In the case of `NC(N)=Nc1nc(-c2cccc(NC(=O)NCc3ccc(OC(F)(F)F)cc3)c2)cs1`, the growth inhibition is reported as 100% (active). In the case of `FC(F)(F)c1ccc2nc(-c3ccc(-c4ccc(CNCCc5ccncc5)cc4)cc3)[nH]c2c1`, the growth inhibition is reported as 100% (active). For `CN(C(=O)/C=C/c1c(Cl)cccc1Cl)C1CCN(CCCCCNC(=O)/C=C/c2ccc(Cl)c(Cl)c2)CC1`, the growth inhibition was 92% (active). In the case of `COc1ccc(CCn2c(=N)c(C(=O)NCc3cccnc3)cc3c(=O)n4ccccc4nc32)cc1`, the growth inhibition is reported as 98% (active). With `COc1cc(F)c2ncc(Cl)c(CCN3CCC(NCc4ccc5c(c4)NC(=O)CS5)CC3)c2c1` the growth inhibition was 100% (active). In the case of `Fc1ccc2nc(-c3ccc(-c4cccc(CN5CCN(c6ccncc6)CC5)c4)cc3)[nH]c2c1`, the growth inhibition is reported as 100% (active). With `O=c1cc(NCCCNCc2cc(Br)ccc2F)[nH]c2ccccc12` the growth inhibition was 95% (active). For `O=C(Nc1ccc(S(=O)(=O)N2CCCCCC2)cc1)c1cc(-c2ccccc2O)n[nH]1`, the growth inhibition was 100% (active). With `CC(C)NCc1cccc(-c2ccc(-c3nc4ccccc4[nH]3)cc2)c1` the growth inhibition was 101% (active). For `O=C(NCCCCN1CCC(c2c[nH]c3ccccc23)CC1)c1sc(-c2ccc(C(F)(F)F)cc2)nc1CO`, the growth inhibition was 94% (active). With `O=C(Nc1ccc(Cl)cc1F)NC1CCN(CCCCCNC(=O)[C@@H]2C[C@H]2c2ccc(Cl)c(Cl)c2)CC1` the growth inhibition was 101% (active). With `Cc1ccc2nc(C)cc(Nc3ccccc3O)c2c1` the growth inhibition was 96% (active). In the case of `CC(C)c1ccc(-c2nc3ncc(Cl)cc3[nH]2)cc1`, the growth inhibition is reported as 87% (active). With `COc1cc(-n2cnc3cc(-c4ccc(Cl)cc4)sc3c2=O)ccc1OCCN1CCC(c2cccc(NC(C)=O)c2)CC1` the growth inhibition was 99% (active). In the case of `COc1ccc2nccc(N3CCC(CCNCc4ccc5c(n4)NC(=O)CS5)CC3)c2n1`, the growth inhibition is reported as 102% (active). For `Nc1ncc(-c2ccsc2)c2ccc(-c3cnc[nH]3)cc12`, the growth inhibition was 100% (active). In the case of `NOCCCCOc1ccccc1`, the growth inhibition is reported as 99% (active). For `Fc1ccc(-c2cncc(Nc3ccncc3)n2)cc1`, the growth inhibition was 88% (active). With `COc1ccc2nccc([C@@H](O)CN3CCC(NCc4ccc5sc(=O)[nH]c5c4)CC3)c2c1` the growth inhibition was 98% (active). For `CCc1ccc(CN2CCC(CNC(=O)c3cc(-c4cccc(F)c4)cs3)C2)cc1` (stereo not drawn), the growth inhibition was 84% (active). For `CCOc1ccccc1CNc1nccc(NCCc2cn(C)c3ccccc23)n1`, the growth inhibition was 98% (active). For `CCCCCCCCCCN1C(=O)C2C(CCCCNC(C)=O)NC3(C(=O)N(Cc4ccc(C(C)(C)C)cc4)c4ccccc43)C2C1=O` (stereo not drawn), the growth inhibition was 86% (active). In the case of `CC(CN)OCn1cnc2c(N)ncnc21` (stereo not drawn), the growth inhibition is reported as 95% (active). With `O=C(NCCc1ccc(Cl)c(Cl)c1)[C@@H]1CCCN1C(=O)c1ccc(O)c(-c2cccc(C(F)(F)F)c2)c1` the growth inhibition was 97% (active). In the case of `COc1cc(C(F)(F)F)cc2[nH]c(CNCCCNc3nc4ccccc4[nH]3)cc12`, the growth inhibition is reported as 102% (active). In the case of `CC(C)CSc1cc(C(=O)Nc2cc(Cl)ccc2O)ccn1`, the growth inhibition is reported as 100% (active). For `O=C(NC1CCN(c2ccnc3cc(Cl)ccc23)C1)c1cccc(F)c1` (stereo not drawn), the growth inhibition was 95% (active).
